Consider ten molecules from PubChem BioAssay.

Assay [1] is described as follows: optical density shifts of acrAB sulA E. coli – strain DRC41, OD650, 48 h, E. coli filamentation inducer project, primary screen (AID 1152).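 Note: E. coli MC1000 strain DRC41 lacking acrAB efflux pump and sulA.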 Particulars: higher = more signal, called active from +8 up or from −8 down.
Assay [2] in a line: probe aLefty1 binding on compound microarray – biochemical, small-molecule microarray, 635/667 nm fluorescence, primary screen (AID 1153).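 Note: score merges spot fluorescence with signal-to-noise ratio from the scanned slide images.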 Particulars: higher = more signal.
Assay [3] can be described thus: plasmodial surface anion channel blockers, osmotic lysis – cell-based, P. falciparum Indochina, OD700, 1 h, primary screen (AID 1154). Particulars: P. falciparum Indochina infected RBC osmotic lysis, higher = more signal, called active from +8 up or from −8 down.
The nature of assay [4]: plasmodial surface anion channel blockers, osmotic lysis – cell-based, P. falciparum Indochina, OD700, 2 h, primary screen (AID 1155).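 Note: lysis reports solute entry through the parasite surface anion channel PSAC.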 Particulars: P. falciparum Indochina infected erythrocytes, higher = more signal, called active from +8 up or from −8 down.
The nature of assay [5]: changes in parasitized red cell lysis, either direction – P. falciparum Indochina, OD700, 3 h, PSAC antagonist project, primary screen (AID 1156). Particulars: P. falciparum-infected erythrocytes, osmotic lysis, higher = more signal, called active from +8 up or from −8 down.
Assay [6] can be described thus: plasmodial surface anion channel blockers, osmotic lysis – cell-based, P. falciparum Indochina, OD700, 18 h, primary screen (AID 1157). Particulars: P. falciparum Indochina infected erythrocytes, osmotic lysis OD700, 18 h; higher = more signal, called active from +8 up or from −8 down.
Assay [7] is described as follows: S6 kinase pathway phospho-S6 level changes – cell-based, A549, cytoblot, luminescence, serum-stimulated, primary screen (AID 1158).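 Note: serum-stimulated A549 lung adenocarcinoma cells; signal is phosphorylated S6 detected by cytoblot immunostaining with HRP secondary.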 Particulars: 5 h, higher = more signal.
The target of assay [8] is NADPH oxidase 2 (Homo sapiens) (UniProt P04839). The experiment in a line: compounds shifting NOX2 Amplex Red fluorescence – cell-based, HEK293-NOX2, PMA-stimulated, NOX inhibitor project, primary screen (AID 1159). Note: test concentration not given here. Particulars: 45 min, higher = more signal, called active from +8 up or from −8 down.
NADPH oxidase 2 (Homo sapiens), sequence (P04839 whole entry, looked up): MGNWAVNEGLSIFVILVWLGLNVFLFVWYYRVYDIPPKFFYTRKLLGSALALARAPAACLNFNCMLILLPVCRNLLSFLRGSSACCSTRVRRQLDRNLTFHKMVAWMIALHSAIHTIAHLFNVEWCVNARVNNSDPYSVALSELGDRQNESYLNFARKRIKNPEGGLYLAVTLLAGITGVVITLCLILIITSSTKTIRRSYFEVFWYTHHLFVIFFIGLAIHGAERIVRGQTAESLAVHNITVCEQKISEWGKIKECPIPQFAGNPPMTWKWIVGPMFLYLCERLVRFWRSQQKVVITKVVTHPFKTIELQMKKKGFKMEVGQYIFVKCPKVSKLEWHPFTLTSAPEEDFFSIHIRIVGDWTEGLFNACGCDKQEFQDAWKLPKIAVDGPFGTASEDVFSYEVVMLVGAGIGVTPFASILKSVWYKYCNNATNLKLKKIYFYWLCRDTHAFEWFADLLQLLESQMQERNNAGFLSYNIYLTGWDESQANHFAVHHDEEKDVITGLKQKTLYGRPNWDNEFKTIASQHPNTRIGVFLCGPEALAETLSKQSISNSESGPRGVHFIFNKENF
For assay [9], the target named is NADPH oxidase 4 (Homo sapiens) (UniProt Q9NPH5). Put plainly: compounds shifting NOX4 Amplex Red fluorescence – cell-based, HEK293-NOX4, tetracycline-induced, NOX inhibitor project, primary screen (AID 1160). Particulars: HEK293-NOX4, Amplex Red H2O2 fluorescence, 45 min; higher = more signal, called active from +8 up or from −8 down.
NADPH oxidase 4 (Homo sapiens), sequence (Q9NPH5 whole entry, looked up): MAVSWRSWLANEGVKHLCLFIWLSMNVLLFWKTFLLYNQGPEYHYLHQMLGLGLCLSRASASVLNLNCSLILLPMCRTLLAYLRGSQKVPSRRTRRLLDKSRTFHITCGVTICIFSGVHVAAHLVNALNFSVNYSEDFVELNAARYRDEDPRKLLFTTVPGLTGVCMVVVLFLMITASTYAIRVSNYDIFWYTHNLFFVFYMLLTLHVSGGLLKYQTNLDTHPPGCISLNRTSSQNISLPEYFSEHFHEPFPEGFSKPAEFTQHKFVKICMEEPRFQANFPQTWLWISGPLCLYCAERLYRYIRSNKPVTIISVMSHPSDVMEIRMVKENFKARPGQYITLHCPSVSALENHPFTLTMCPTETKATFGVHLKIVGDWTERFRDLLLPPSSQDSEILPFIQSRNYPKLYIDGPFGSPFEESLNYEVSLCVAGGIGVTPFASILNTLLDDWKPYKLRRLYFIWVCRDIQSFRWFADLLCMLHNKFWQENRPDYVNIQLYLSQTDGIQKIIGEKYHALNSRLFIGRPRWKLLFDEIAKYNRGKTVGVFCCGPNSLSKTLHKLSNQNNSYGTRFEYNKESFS
Assay [10] addresses NADPH oxidase 5 (Homo sapiens) (UniProt Q96PH1). Put plainly: compounds shifting NOX5 Amplex Red fluorescence – cell-based, HEK293-NOX5, NOX inhibitor project, primary screen (AID 1161). Particulars: HEK293-NOX5, ionomycin, 45 min, higher = more signal.

Calls of active or inactive are those of the source.

NADPH oxidase 5 (Homo sapiens), sequence (Q96PH1 whole entry, looked up): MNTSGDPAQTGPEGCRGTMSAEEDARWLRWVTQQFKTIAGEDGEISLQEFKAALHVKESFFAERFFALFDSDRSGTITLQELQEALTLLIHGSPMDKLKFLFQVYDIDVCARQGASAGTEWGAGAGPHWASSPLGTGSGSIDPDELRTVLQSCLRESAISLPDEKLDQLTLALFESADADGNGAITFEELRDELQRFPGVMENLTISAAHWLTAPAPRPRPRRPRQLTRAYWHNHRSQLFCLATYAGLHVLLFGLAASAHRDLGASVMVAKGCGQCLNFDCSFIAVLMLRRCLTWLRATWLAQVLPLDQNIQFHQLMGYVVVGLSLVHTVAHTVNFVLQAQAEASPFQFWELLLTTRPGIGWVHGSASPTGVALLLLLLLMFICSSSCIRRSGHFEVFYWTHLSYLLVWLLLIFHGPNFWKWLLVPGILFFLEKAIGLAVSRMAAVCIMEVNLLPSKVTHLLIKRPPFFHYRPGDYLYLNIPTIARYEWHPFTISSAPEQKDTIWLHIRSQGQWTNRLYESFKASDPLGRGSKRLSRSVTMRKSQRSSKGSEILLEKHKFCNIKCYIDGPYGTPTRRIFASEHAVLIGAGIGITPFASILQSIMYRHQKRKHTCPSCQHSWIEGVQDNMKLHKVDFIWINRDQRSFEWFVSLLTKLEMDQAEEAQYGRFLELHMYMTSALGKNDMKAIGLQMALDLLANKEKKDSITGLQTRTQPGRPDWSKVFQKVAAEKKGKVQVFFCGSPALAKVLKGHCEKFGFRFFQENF

With `O=C1NC(=O)C2C1C=CC(C(O)Cc1ccccc1)N2Nc1ccc(Cl)cc1Cl` (stereo not given), the z-score in assay [1] was -0.78 (inactive); in [3], 4.35 (inactive); in assay [4], 0.953 (inactive); in assay [5] it was 0.273 (inactive); in assay [6], 1.15 (inactive); in [7] it was -0.834. In addition, the z-score in [8] is -1.28 (inactive); in [9], -5.02 (inactive); in assay [10] it was -1.9. The same molecule had a composite z-score in assay [2] of 0.599.

With `COC(=O)[C@@]1(Cc2ccc(F)cc2)[C@H]2c3cc(C(=O)N(C)C)n(CC4CC4)c3C[C@H]2CN1C(=O)c1ccccc1`, the z-score in assay [1] was -0.98 (inactive); in [3], 3.33 (inactive); in assay [4], 1.15 (inactive); in assay [5], 1.07 (inactive); in [6] it was 1.4 (inactive); in assay [7], -0.884. Also, the z-score was -0.0955 (inactive) in assay [8], 0.281 (inactive) in assay [9] and 0.873 in assay [10]. This molecule yielded a composite z-score in [2] of 2.06.

For `CN(C)C(=O)[C@]1(Cc2ccccc2N=[N+]=[N-])N=C(c2ccc(OCCCO)cc2)O[C@@H]1c1ccccc1`, the z-score in assay [1] is 0.327 (inactive); in assay [3], 30.2 (active); in [4], 27.5 (active); in assay [5] it was 2.4 (inactive); in assay [6] it was 2.53 (inactive); in assay [7], 1.38. In addition, the figures for the z-score in assay [8], in assay [9] and in [10] were -0.906 (inactive), -0.433 (inactive) and -1.67, respectively. The molecule further had a composite z-score in [2] of 0.112.

On to `COc1cc(OC)c(C(O)C2C=CC3C(=O)NC(=O)C3N2Nc2ccc(Cl)cc2Cl)cc1Br` (stereo not given), for which the z-score is -2.02 (inactive) in assay [1]; 4.81 (inactive) in assay [3]; 1.4 (inactive) in assay [4]; -0.372 (inactive) in assay [5]; 1.84 (inactive) in assay [6]; -0.924 in assay [7]. The z-score was -0.603 (inactive) in [8], -5.17 (inactive) in assay [9] and -1.12 in [10]. In assay [2], this molecule showed a composite z-score of 0.689.

Consider `CN1C(=O)C2C=CC(C(O)c3cc(C(F)(F)F)cc(C(F)(F)F)c3)N(N3CCCCC3)C2C1=O` (stereo not given), for which the z-score is -0.78 (inactive) in [1]; 1.2 (inactive) in assay [3]; 0.968 (inactive) in assay [4]; 0.859 (inactive) in assay [5]; 0.999 (inactive) in [6]; -1.08 in assay [7]. Also, the figures for the z-score in assay [8], in [9] and in assay [10] were 0.00363 (inactive), -0.651 (inactive) and 1.01, respectively. For the same molecule, the composite z-score in assay [2] turned out to be 0.349.

Turning to `CCCC[C@H]1OB(O)C[C@H]2C1=C(COc1ccccc1)C[C@H]1C(=O)N(C)C(=O)[C@H]12`, the z-score in assay [1] is -0.882 (inactive); in assay [3], 1.31 (inactive); in assay [4], -0.252 (inactive); in assay [5], -0.761 (inactive); in assay [6] it was 0.232 (inactive); in assay [7], -0.149. Besides, the z-score was -0.405 (inactive) in assay [8], 0.509 (inactive) in assay [9] and 0.224 in assay [10]. For the same molecule, the composite z-score in [2] is -0.0989.

On to `O=C1O[C@@H](c2ccccc2)[C@@H](c2ccccc2)N2[C@@H](c3ccc(OCCO)cc3)[C@]3(C(=O)Nc4ccccc43)[C@@H](C(=O)NC[C@H](O)c3ccccc3)[C@H]12`, for which the z-score in [1] was -0.29 (inactive); in assay [3] it was 6.58 (inactive); in [4] it was 1.85 (inactive); in [5] it was 0.539 (inactive); in assay [6], 0.779 (inactive); in assay [7], -0.29. Further, the z-score in assay [8] is 1.62 (inactive); in assay [9], 0.918 (inactive); in [10], 0.81. In assay [2], this molecule showed a composite z-score of -0.0491.

As for `CC(C)(C)OC(=O)CC[C@]1(C(=O)NCC(O)CO)COC(c2ccc(OCCCO)cc2)=N1` (stereo not given in full), the z-score in [1] is -0.0886 (inactive); in [3], 5.77 (inactive); in [4], 0.645 (inactive); in [5], 0.639 (inactive); in assay [6], 0.619 (inactive); in [7], 0.0272. The z-score was -2.16 (inactive) in [8], -0.351 (inactive) in [9] and -0.519 in assay [10]. The molecule further came in with a composite z-score in assay [2] of 0.149.

As to `O=C1O[C@H](c2ccccc2)[C@H](c2ccccc2)N2[C@H]1[C@@H](C(=O)NC[C@H](O)c1ccccc1)[C@]1(C(=O)Nc3ccccc31)[C@H]2c1ccc(OCCO)cc1`, the z-score in assay [1] is -1.26 (inactive); in assay [3], 4.2 (inactive); in assay [4] it was 1.36 (inactive); in assay [5], 0.179 (inactive); in [6], 1.47 (inactive); in [7], 0.0578. In addition, the z-score in [8] was 1.55 (inactive); in [9] it was 1.02 (inactive); in assay [10] it was 1.34. This molecule also gave a composite z-score in assay [2] of 0.159.

Take `COc1ccc([Si](C)(C)[C@@H]2[C@@H](CC(=O)N3Cc4ccccc4C[C@H]3CO)O[C@]3(C(=O)N(C)c4c(Br)cc(C)cc43)[C@H]2C)cc1`: the z-score in [1] is 0.0945 (inactive); in assay [3], 9.71 (active); in [4] it was 2.3 (inactive); in [5], 0.392 (inactive); in [6], 1.9 (inactive); in assay [7], 2.09. In addition, the z-score in assay [8] is 0.0136 (inactive); in [9], 0.0254 (inactive); in [10], -0.0526. The molecule also returned a composite z-score in assay [2] of 0.297.
